# In PubChem BioAssay (NCATS):
# Records with an inconclusive call do not appear. Entries that show only a call come without a potency. Calls of active or inactive are those of the source. The call rests on the fitted dose curve; in most records, active means well fitted curve in the direction sought with a large enough effect; inconclusive means small, poorly fitted or top-dose-only effect, or another doubt; inactive means no such curve, though single readings can be large; an effect the other way counts as inactive or inconclusive.
# Biological target: Aldehyde dehydrogenase, mitochondrial (Homo sapiens) (UniProt P05091)
# Assay: qHTS for Inhibitors of the Aldehyde Dehydrogenase Family (ALDH2) Primary screen (AID 2061308); further: nearly all actives have a fitted effect of over 55% in size
# Conditions: ALDH2 enzyme inhibition qHTS, 1536-well; series mostly up to 56 µM
row,Structure (SMILES),Potency
1,COc1ccc(CN2C(=O)c3ccccc3NC2c2ccc(OC)c(COc3c(C)cc(NC(C)=O)cc3C)c2)cc1 (configuration not stated),inactive
2,O=C(Nc1nnc(-c2ccco2)o1)c1ccc(Br)cc1,inactive
3,CCOC(=O)C1CCN(C(=O)C(C)(C)NC(=O)Nc2ccc(F)c(F)c2)CC1,inactive
4,Cc1cc(C)nc(NC(=S)N2CCN(c3nccc(C(F)(F)F)n3)CC2)c1,inactive
5,Cc1ccc(-c2cc(C(=O)Nc3ccc(S(=O)(=O)NCc4nccs4)cc3)c3ccccc3n2)cc1C,inactive
6,COc1cc(OC)cc(-c2nnc3n2N=C(c2ccc(OC)c(OC)c2)CS3)c1,inactive
7,C=C(C)C(=O)O[C@H]1[C@H]2C(=C)C(=O)O[C@@H]2C[C@@H](C)[C@@H]2O[C@@H]2C(=O)[C@](C)(O)[C@@H]1OC(=O)C(=C)C,inactive

# Biological target: Retinaldehyde dehydrogenase 3 (Homo sapiens) (UniProt P47895)
# Assay: qHTS for Inhibitors of the Aldehyde Dehydrogenase Family (ALDH1A3) Primary screen (AID 2061315)
# Conditions: ALDH inhibition qHTS; series mostly up to 56 µM
row,Structure (SMILES),Potency
1,O=C(c1ccccc1O)N(Cc1ccccc1)Cc1ccccc1,inactive
2,N#Cc1ccc(CSc2nc3ncc(Br)cc3[nH]2)cc1,inactive
3,Cc1cc(N[S+](=O)([O-])c2cc3c(cc2Cl)CCC(=O)N3)ccc1Cl,inactive
4,Fc1ccccc1-c1nc(NCc2ccc(-c3cccnc3)cc2)c2ccccc2n1,inactive
5,S=C(NCCCc1cnc[nH]1)NCCCN(Cc1ccc(Cl)cc1)c1ccc(Br)cn1,inactive
6,C/C1=C\CCC2=CC(OC2=O)C(C)(C)/C=C/C1=O (configuration not stated),inactive
7,Cc1c(P(=S)(c2ccccc2)c2ccccc2)c2ccccc2n1CCc1ccccc1,inactive
8,Cc1ccc(N(C)S(=O)(=O)c2ccc3c(c2)CCC(=O)N3)cc1C,inactive
9,CNc1oc(-c2cccc3c2OC(F)(F)O3)nc1C#N,inactive
10,C[C@H]1CN(S(=O)(=O)c2ccc3c(c2)OCCO3)CCN1S(=O)(=O)c1c(F)cccc1F,inactive
11,COc1ccc(NC(=O)c2ccc(-c3nc4ccccc4[nH]3)cc2)cc1OC,inactive
12,O=C(NCc1ccc(Cl)c(Cl)c1)Nc1nnc(-c2ccncc2)s1,inactive
13,O=C1CCc2cc(S(=O)(=O)Nc3ccc4c(c3)CCC4)ccc2N1,inactive
14,N#CC1=C(NC=NCc2ccccc2)Oc2ccc3ccccc3c2C1c1ccccc1 (configuration not stated),inactive
15,CCn1c2cc(C)sc2c2cnn(Cc3ccccc3F)c(=O)c21,inactive
16,N#Cc1ccc(NS(=O)(=O)c2ccc(NC(=O)Cc3ccc(F)c(Cl)c3)cc2)cc1,inactive
17,COc1cccc(NS(=O)(=O)c2ccc(C)cc2)c1C(=O)Nc1nc(-c2ccccc2)cs1,inactive
18,Cc1nc(C)c(-c2ccc3ncnc(NCCc4cnc[nH]4)c3c2)s1,inactive
19,Cc1nc(N2CCOCC2)c2nc(-c3ccccc3)n(CCN3CCCC3)c2n1,inactive
20,CCCCNc1nc(C)nc2c1nc(-c1ccccc1)n2C(C)CCCN(CC)CC (configuration not stated),inactive

row,Structure (SMILES),Potency
1,CC1=C(C(=O)n2ccc3ccccc32)C(c2ccccc2Br)N=C(Nc2nc3ccccc3o2)N1 (configuration not stated),inactive
2,N#Cc1cc(NC(=O)Nc2nnc(-c3ccncc3)s2)ccc1-c1ccc[nH]1,inactive
3,O=C(Cc1ccc(Cl)c(Cl)c1)Nc1ccc([S+](=O)([O-])Nc2ccccn2)cc1,inactive
4,N[C@H](Cc1ccccc1)C(=O)Nc1ccc(Cl)cc1C(=O)c1ccc[nH]1,inactive
5,COc1ccc(C(=O)Oc2ccc(-c3nc4ccccc4[nH]3)cc2)cc1OC,inactive
6,CCOC(=O)c1cccc(NC(=O)Nc2nnc(-c3ccncc3)s2)c1,inactive
7,CCOc1ccc(COc2ccc(-c3nc4ccccc4[nH]3)cc2)cc1,inactive
8,COC(=O)[C@@H]1C2CC3c4[nH]c5ccccc5c4CCN3CC2CC[C@@H]1O (some centres not stated),inactive
9,C=C1CC2OC(=O)C(=C)C2C(OC(=O)/C(C)=C\C)CC2(C)OC1=CC2=O (configuration not stated),inactive
10,C[C@@H]1CN(S(=O)(=O)c2ccc3c(c2)OCCO3)CCN1S(=O)(=O)c1c(F)cccc1F,inactive
11,Cc1nc(-c2ccccc2)oc1-c1ccc2ncnc(NCCc3cnc[nH]3)c2c1,inactive
12,Cc1ccnc(NC(=S)N[C@H]2CCN(c3cccc(C(F)(F)F)c3)C2)c1,inactive
13,CCOC(=O)c1ccc(-n2cnc3cc(C(=O)N4CCCCC4)ccc32)cc1,inactive
14,COc1ccc(CN2C(=O)c3ccccc3NC2c2ccc(OC)c(COc3c(C)cc(NC(C)=O)cc3C)c2)cc1 (configuration not stated),inactive
15,O=C(Nc1nnc(-c2ccco2)o1)c1ccc(Br)cc1,inactive
16,CCOC(=O)C1CCN(C(=O)C(C)(C)NC(=O)Nc2ccc(F)c(F)c2)CC1,inactive
17,Cc1cc(C)nc(NC(=S)N2CCN(c3nccc(C(F)(F)F)n3)CC2)c1,inactive
18,Cc1ccc(-c2cc(C(=O)Nc3ccc(S(=O)(=O)NCc4nccs4)cc3)c3ccccc3n2)cc1C,inactive
19,COc1cc(OC)cc(-c2nnc3n2N=C(c2ccc(OC)c(OC)c2)CS3)c1,inactive
20,C=C(C)C(=O)O[C@H]1[C@H]2C(=C)C(=O)O[C@@H]2C[C@@H](C)[C@@H]2O[C@@H]2C(=O)[C@](C)(O)[C@@H]1OC(=O)C(=C)C,inactive
